What all share (experiment): NCI-60 one-dose screen, 48 h (100 = growth as untreated, 0 = no growth, -100 = all killed)
The test system of one test is SK-MEL-2 melanoma. As to conditions: 10 µM unless noted.
The test system of the next test is EKVX NSCLC. Conditions: 10 µM unless noted.
A further test relates to UO-31 renal. Conditions: 10 µM unless noted.
For a further test, the system named is TK-10 renal. As to conditions: 10 µM unless noted.
A further test relates to ACHN renal. As to conditions: 10 µM unless noted.
For a further test, the system named is CAKI-1 renal. As to conditions: 10 µM unless noted.
The test system of the next test is A498 renal. Conditions: 10 µM.
For a further test, the system named is HL-60(TB) leukemia. As to conditions: 10 µM unless noted.
For another test, the system named is CCRF-CEM leukemia. As to conditions: 10 µM unless noted.
For the next test, the system named is SN12C renal. As to conditions: 10 µM unless noted.

The values that follow come from PubChem BioAssay (NCI).

The panel holds about 83,000 compounds, 20% with a hit somewhere; the sample as a whole holds those more often.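 Note: values are percent growth. 100 is the growth of untreated cells, values between 100 and 0 indicate rising inhibition; between -100 and 0 indicates cell death.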 Values without a mark were called inactive. Active and inactive are the calls of the source. Rule for the calls: active = growth percent below 10; inactive = the rest.

With `ClCCN(CCCl)c1nc(Cl)c(C2CC(c3ccccc3)=NN2c2cc(Cl)cc(Cl)c2)s1` (stereo not given), the growth in the test with SK-MEL-2 melanoma was 103%; in the test with EKVX NSCLC it was 101%; in the test on UO-31 renal it was 89.6%; with TK-10 renal it was 109%; in the test on ACHN renal, 96.1%; with CAKI-1 renal, 83.4%. For the same molecule, the growth in the test on A498 renal is 116%; in the test on HL-60(TB) leukemia, 105%; in the test with CCRF-CEM leukemia it was 102%.
As for `CCOC(=O)CCN(C)C1=Nc2ccc(Cl)cc2C(c2ccccc2)=[N+]([O-])C1`, the growth is 93.5% in the test with SK-MEL-2 melanoma; 102% in the test with EKVX NSCLC; 98.5% with SN12C renal; 78.6% with UO-31 renal; 91.4% in the test on TK-10 renal; 71.8% in the test with A498 renal. The growth with HL-60(TB) leukemia is 91.3%; in the test with CCRF-CEM leukemia, 99.6%.
Consider `Cc1ccc(C(=O)NCCCOc2ccc(N3C(N)=NC(N)=NC3(C)C)cc2Cl)cc1S(=O)(=O)F`, for which the growth in the test with SK-MEL-2 melanoma is 70.1%; in the test with EKVX NSCLC, 79.3%; in the test with SN12C renal it was 35.2%; in the test with UO-31 renal it was 105%; with TK-10 renal, 103%; with A498 renal it was 118%. Besides, the growth in the test with HL-60(TB) leukemia was 30.2%; in the test with CCRF-CEM leukemia, 55.1%.
On to `COC(=O)[C@@H](C)C[C@H](Cc1ccccc1)NC(=O)c1csc([C@@H](C[C@H](C(C)C)N(C)C(=O)[C@@H](NC(=O)[C@H]2CCCCN2C)c2ccc(F)cc2)OC(C)=O)n1`, for which the growth is 30.2% with SK-MEL-2 melanoma; 29.8% with EKVX NSCLC; 15.4% with SN12C renal; 35.2% in the test on UO-31 renal; 19.4% in the test with ACHN renal; 14% in the test with CAKI-1 renal. Further, the results for the growth in the test on A498 renal and in the test on HL-60(TB) leukemia were -9.07% (active) and -42.6% (active), respectively.
Consider `O=C(O)C1C(C(=O)O)C2(Cl)C(Cl)=C(Cl)C1(Cl)C2(Cl)Cl.[Hg]` (stereo not given), for which the growth was 102% with SK-MEL-2 melanoma; 102% with EKVX NSCLC; 111% in the test with UO-31 renal; 144% in the test with TK-10 renal; 99% with ACHN renal; 101% in the test on CAKI-1 renal. Moreover, the figures for the growth with A498 renal, in the test with HL-60(TB) leukemia and with CCRF-CEM leukemia were 149%, 68.9% and 71.8%, respectively.
Regarding `COc1cc2c(cc1OCc1ccccc1)C(CC(C)C)=[N+](C)CC2`, the growth was 82.1% in the test on SK-MEL-2 melanoma; 68.6% with EKVX NSCLC; 87.9% in the test on UO-31 renal; 94% in the test on TK-10 renal; 99.2% in the test with ACHN renal; 96.2% in the test with CAKI-1 renal. In addition, the growth in the test on A498 renal is 95.9%; with HL-60(TB) leukemia, 73%; with CCRF-CEM leukemia it was 73.1%.
On to `COP(=O)(OC)C(O)c1ccc(Cl)cc1` (stereo not given), for which the growth in the test with SK-MEL-2 melanoma is 109%; in the test with EKVX NSCLC, 98.4%; in the test with SN12C renal, 108%; with UO-31 renal, 83.3%; in the test on TK-10 renal it was 96.5%; with A498 renal, 98.5%. In addition, in the test with CCRF-CEM leukemia, the growth is 112%.
For the molecule `COC(=O)[C@@H](C)C[C@H](Cc1ccccc1)NC(=O)c1csc([C@@H](C[C@H](C(C)C)N(C)C(=O)[C@@H](NC(=O)[C@H]2CCCCN2C)C(C)C)OC(C)=O)n1`, the growth with SK-MEL-2 melanoma is 16.3%; in the test on EKVX NSCLC it was 29.6%; with SN12C renal, 23.3%; with UO-31 renal it was 42%; with ACHN renal it was 12.6%; with CAKI-1 renal, 12.8%. The growth was -7.32% (active) in the test with A498 renal, -47.8% (active) in the test on HL-60(TB) leukemia and 0.404% (active) in the test on CCRF-CEM leukemia.
`CCOP1(=O)CC(C)=C(Cl)C(P(=O)(OCC)OCC)C1` (stereo not given): the growth with SK-MEL-2 melanoma is 104%; with EKVX NSCLC it was 109%; in the test on SN12C renal, 101%; in the test on TK-10 renal, 135%; in the test on ACHN renal, 110%; in the test with CAKI-1 renal, 110%. For the same molecule, the growth in the test with A498 renal is 103%; in the test on HL-60(TB) leukemia it was 107%; in the test with CCRF-CEM leukemia it was -27.5% (active).
On to `CNC(=O)Oc1ccc(N(C)C)cc1C(C)C`, for which the growth in the test with SK-MEL-2 melanoma was 103%; with EKVX NSCLC, 95.5%; in the test on UO-31 renal, 88.7%; in the test on TK-10 renal it was 95%; in the test with ACHN renal, 99.4%; with CAKI-1 renal, 40.9%. Also, the growth in the test with A498 renal is 101%; with HL-60(TB) leukemia, 130%.
Regarding `Cc1c(C)c([N+](=O)[O-])c(C)c(C)c1[N+](=O)[O-]`, the growth in the test on SK-MEL-2 melanoma was 90.8%; in the test with EKVX NSCLC, 98.7%; in the test with UO-31 renal it was 106%; with TK-10 renal, 107%; with ACHN renal, 106%; in the test with CAKI-1 renal it was 91.3%. Also, the growth is 94.3% in the test with A498 renal, 109% in the test on HL-60(TB) leukemia and 99.1% with CCRF-CEM leukemia.
Take `NC(=O)C(Br)c1ccccc1` (stereo not given): the growth was 83.9% in the test on SK-MEL-2 melanoma; 109% with EKVX NSCLC; 102% in the test on UO-31 renal; 91.2% in the test with TK-10 renal; 87.2% in the test on ACHN renal; -46% (active) in the test with CAKI-1 renal. In addition, the values for the growth with A498 renal and in the test with HL-60(TB) leukemia were 87.4% and 97.7%, respectively.
`CC1=C([Te]c2ccc(O)cc2)C(=O)c2ccccc2C1=O`: the growth in the test with SK-MEL-2 melanoma was 31.2%; in the test on EKVX NSCLC, -57% (active); in the test on SN12C renal it was 11.5%; with TK-10 renal it was 36.1%; in the test with ACHN renal, 5.62% (active); in the test with CAKI-1 renal, -93.3% (active). Also, the growth in the test on A498 renal was -25.8% (active); in the test on HL-60(TB) leukemia, -38% (active); with CCRF-CEM leukemia, -13.4% (active).
`C=CCn1cc(C=C2C(=O)N(C)C(=O)N(C)C2=O)c2ccccc21`: the growth was 102% with SK-MEL-2 melanoma; 84.4% in the test with EKVX NSCLC; 78.2% in the test with UO-31 renal; 120% in the test on TK-10 renal; -90.6% (active) in the test with A498 renal; 121% in the test with HL-60(TB) leukemia. Also, the growth in the test on CCRF-CEM leukemia is 87.9%.
Consider `C[C@]12CCc3sc(-c4ccccc4O)nc3C1=CC[C@@H]1[C@@H]2CC[C@]2(C)C(=O)CC[C@@H]12`, for which the growth is 105% in the test with SK-MEL-2 melanoma; 99.7% with EKVX NSCLC; 85.8% with UO-31 renal; 104% in the test on TK-10 renal; 98.8% with ACHN renal; 83.5% with CAKI-1 renal. Besides, the growth in the test on HL-60(TB) leukemia is 103%; in the test with CCRF-CEM leukemia, 118%.
